Experimental data: the supplement of paper PMC10849652
Targets with a hit are over-represented here; the source holds about 7,900 in all. About 0.6% of all pairs of compound and target were hits.

Tests used:
Assay in all cases: log2 fold change, soluble protein after heating vs DMSO (PISA); higher = thermal stabilisation; K562 cells, 10 uM, 30 min; active = over 0.2 and 3.5 SD of the protein, either way, in both replicates (recomputed)
erlotinib = compound: C#Cc1cccc(Nc2ncnc3cc(OCCOC)c(OCCOC)cc23)c1 [erlotinib]
How it was run: (§1)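 K562 cells at 2×10^6 cells/mL were treated with 10 μM compound for 30 min. Aliquots were heated for 3 min across 48°C-58°C, pooled, and extracted in PBS with 0.5% NP-40 at 4°C; soluble protein was the supernatant after 21,000xg for 90 min. Soluble protein was quantified by TMTpro 16plex LC-MS/MS with channel sums equalised, and reported as log2 fold change in thermal stability against DMSO controls, with values from duplicates.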

[1] = compound: C/C(=N\NC(=O)C1=CC(=CC=C1)S(=O)(=O)N2CCOCC2)/C3=C(C=CC(=C3)Cl)O
How it was run: as §1

[2] = compound: C1=CC(=C(C=C1Cl)C2=NC3=NC=CN=C3C(=N2)NC4=CC=NC=C4)F
How it was run: as §1

[3] = compound: C1=CC(=CC=C1C2=NC3=C(N2)C=C(C=C3)C(=O)N)OC4=CC=C(C=C4)Cl
How it was run: as §1

[4] = compound: C1=CC2=C(C=CC(=C2)/C=C\3/C(=O)NC(=NCC4=CC=CS4)S3)N=C1
How it was run: as §1

[5] = compound: C1=CC2=NC=CN=C2C=C1/C=C/3\C(=O)NC(=O)S3
How it was run: as §1

[6] = compound: C1=CC=C(C=C1)C2=NC(=C(N2)C3=CC=NC=C3)C4=CC(=C(C=C4)Cl)O
How it was run: as §1

[7] = compound: C1=CC=C2C(=C1)C3=NNC4=CC=CC(=C43)C2=O
How it was run: as §1

[8] = compound: C1CCN(C1)C(=O)NC2=CC=CC(=C2)NC3=NC=C(C(=N3)NCCC4=CN=CN4)Br
How it was run: as §1

[9] = compound: C1CN(CCC1(CC2=CC=C(C=C2)Cl)N)C3=NC=NC4=C3C=CN4
How it was run: as §1

Measured: log2 fold change

TCOF1 isoform 4 (UniProt Q13428)
inactive: erlotinib 0.035 | [1] -0.005 | [2] -0.005 | [3] -0.008 | [4] -0.002 | [5] 0.014 | [6] -0.024 | [7] -0.001 | [8] -0.043 | [9] -0.107

TIMM44 (UniProt O43615)
inactive: erlotinib -0.012 | [1] 0.026 | [2] 0.054 | [3] -0.007 | [4] 0.024 | [5] 0.041 | [6] 0.042 | [7] 0.012 | [8] 0.028 | [9] -0.029

SLC44A2 isoform 2 (UniProt Q8IWA5)
Chain of UniProt Q8IWA5 (Q8IWA5 whole entry, looked up): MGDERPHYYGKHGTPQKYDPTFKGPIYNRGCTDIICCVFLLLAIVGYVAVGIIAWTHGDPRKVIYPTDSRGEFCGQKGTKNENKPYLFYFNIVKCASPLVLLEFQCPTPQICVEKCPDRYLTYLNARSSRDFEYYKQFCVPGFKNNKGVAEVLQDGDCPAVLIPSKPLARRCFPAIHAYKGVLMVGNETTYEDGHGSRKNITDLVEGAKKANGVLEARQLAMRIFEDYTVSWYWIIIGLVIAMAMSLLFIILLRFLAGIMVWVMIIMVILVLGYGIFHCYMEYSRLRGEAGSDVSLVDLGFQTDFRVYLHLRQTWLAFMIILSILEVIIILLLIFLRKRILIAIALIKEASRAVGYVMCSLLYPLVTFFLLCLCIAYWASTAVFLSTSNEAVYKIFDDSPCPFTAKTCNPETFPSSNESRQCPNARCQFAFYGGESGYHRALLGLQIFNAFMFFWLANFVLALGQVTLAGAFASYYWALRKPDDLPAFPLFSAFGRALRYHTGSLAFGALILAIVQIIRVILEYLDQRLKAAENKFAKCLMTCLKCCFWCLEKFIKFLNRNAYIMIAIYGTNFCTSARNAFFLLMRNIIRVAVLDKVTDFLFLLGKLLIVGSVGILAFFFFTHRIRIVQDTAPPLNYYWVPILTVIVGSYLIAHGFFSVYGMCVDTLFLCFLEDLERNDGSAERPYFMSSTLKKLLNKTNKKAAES
inactive: erlotinib 0.059 | [1] 0.028 | [2] -0.059 | [3] -0.054 | [4] 0.019 | [5] -0.096 | [6] 0.073 | [7] -0.065 | [8] -0.105 | [9] 0.01

TIPRL (UniProt O75663)
inactive: erlotinib 0.055 | [1] 0.097 | [2] 0.031 | [3] 0.009 | [4] 0.049 | [5] 0.036 | [6] -0.002 | [7] 0.03 | [8] 0.021 | [9] -0.041

SUMO1 (UniProt P63165)
inactive: erlotinib -0.126 | [1] 0.167 | [2] 0.006 | [3] -0.06 | [4] 0.182 | [5] 0.043 | [6] 0.045 | [7] -0.06 | [8] 0.211 | [9] 0.033

SRSF2 (UniProt Q01130)
inactive: erlotinib -0.003 | [1] -0.034 | [2] -0.13 | [3] 0.02 | [4] -0.029 | [5] -0.032 | [6] -0.038 | [7] -0.032 | [8] 0.041 | [9] -0.027

SLC39A11 (UniProt Q8N1S5)
Chain of UniProt Q8N1S5 (Q8N1S5 whole entry, looked up): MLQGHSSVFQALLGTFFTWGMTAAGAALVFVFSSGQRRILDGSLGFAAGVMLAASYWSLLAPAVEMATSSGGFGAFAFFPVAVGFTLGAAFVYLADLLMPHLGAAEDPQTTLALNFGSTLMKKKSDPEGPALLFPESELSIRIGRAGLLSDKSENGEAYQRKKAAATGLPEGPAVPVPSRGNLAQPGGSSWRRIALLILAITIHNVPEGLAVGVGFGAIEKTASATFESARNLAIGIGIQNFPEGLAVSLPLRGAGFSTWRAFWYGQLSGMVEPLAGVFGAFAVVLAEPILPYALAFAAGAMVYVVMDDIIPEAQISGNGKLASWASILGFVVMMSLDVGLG
inactive: erlotinib -0.042 | [1] -0.009 | [3] 0.05 | [4] 0.043 | [5] 0.009 | [6] 0.07 | [7] 0.053 | [8] -0.144 | [9] 0.019

SOX5 (UniProt P35711)
inactive: erlotinib 0.009 | [1] 0.006 | [3] 0.125 | [4] 0.047 | [5] 0.018 | [6] -0.049 | [7] 0.012 | [8] -0.069 | [9] 0.095

TM7SF2 (UniProt O76062)
inactive: erlotinib -0.012 | [3] -0.05 | [6] -0.151

SSBP4 (UniProt Q9BWG4)
inactive: erlotinib 0.08 | [1] 0.076 | [3] 0.043 | [4] -0.054 | [5] -0.056 | [6] -0.052 | [7] -0.099 | [8] 0.022 | [9] -0.024

SLC39A1 (UniProt Q9NY26)
inactive: erlotinib 0.123 | [3] 0.053

SYNE2 isoform 2 (UniProt Q8WXH0)
active: [1] -0.672
inactive: erlotinib 0.405 | [3] -0.301 | [4] 0.084 | [5] -0.027 | [6] -0.007 | [7] 0.001 | [8] -0.045 | [9] 0.029

SNX15 (UniProt Q9NRS6)
inactive: [1] 0.062 | [4] -0.088 | [5] -0.006 | [6] 0 | [7] -0.065 | [8] -0.166 | [9] -0.072

STK17B (UniProt O94768)
inactive: erlotinib 0.128 | [3] 0.072 | [5] -0.169

SMPD4 isoform 2 (UniProt Q9NXE4)
Chain of UniProt Q9NXE4 (Q9NXE4 whole entry, looked up): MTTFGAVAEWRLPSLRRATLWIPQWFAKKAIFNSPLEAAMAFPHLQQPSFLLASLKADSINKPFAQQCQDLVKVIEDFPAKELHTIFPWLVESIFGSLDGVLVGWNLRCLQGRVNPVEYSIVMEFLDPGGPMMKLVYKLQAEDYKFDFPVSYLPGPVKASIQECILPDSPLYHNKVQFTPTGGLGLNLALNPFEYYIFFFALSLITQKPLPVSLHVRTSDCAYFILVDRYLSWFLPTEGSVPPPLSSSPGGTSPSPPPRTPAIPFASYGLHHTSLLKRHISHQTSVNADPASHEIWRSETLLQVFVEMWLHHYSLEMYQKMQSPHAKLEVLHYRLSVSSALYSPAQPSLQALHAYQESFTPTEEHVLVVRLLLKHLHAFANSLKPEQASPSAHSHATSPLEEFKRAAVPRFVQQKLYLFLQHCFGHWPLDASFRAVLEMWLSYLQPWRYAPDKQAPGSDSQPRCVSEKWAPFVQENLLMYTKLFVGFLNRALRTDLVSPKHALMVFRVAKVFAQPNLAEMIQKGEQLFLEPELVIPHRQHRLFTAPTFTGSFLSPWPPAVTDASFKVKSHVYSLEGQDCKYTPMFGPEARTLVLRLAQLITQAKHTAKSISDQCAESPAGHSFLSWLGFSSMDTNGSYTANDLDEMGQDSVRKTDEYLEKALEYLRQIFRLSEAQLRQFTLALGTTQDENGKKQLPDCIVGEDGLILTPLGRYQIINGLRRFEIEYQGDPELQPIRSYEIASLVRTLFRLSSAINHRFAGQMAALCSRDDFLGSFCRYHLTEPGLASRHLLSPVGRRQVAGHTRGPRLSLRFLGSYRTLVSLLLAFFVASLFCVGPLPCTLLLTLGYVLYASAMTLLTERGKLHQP
inactive: [1] -0.001 | [4] 0.134 | [5] -0.027 | [7] -0.003 | [8] -0.011 | [9] 0.05

SLC35B1 isoform 2 (UniProt P78383)
inactive: erlotinib -0.024 | [2] -0.008 | [3] 0.127 | [5] 0.018 | [6] 0.085 | [8] -0.021 | [9] 0.271

SMARCB1 (UniProt Q12824)
inactive: [8] 0.038 | [9] 0.025

TCOF1 isoform 3 (UniProt Q13428)
inactive: erlotinib 0.062 | [2] -0.193 | [3] -0.172 | [6] -0.056 | [8] 0.101 | [9] 0.012

SREBF1 isoform 4 (UniProt P36956)
inactive: erlotinib 0.034 | [2] 0.045 | [3] 0.001 | [5] 0.068

TBP (UniProt P20226)
Chain of UniProt P20226 (P20226 whole entry, looked up): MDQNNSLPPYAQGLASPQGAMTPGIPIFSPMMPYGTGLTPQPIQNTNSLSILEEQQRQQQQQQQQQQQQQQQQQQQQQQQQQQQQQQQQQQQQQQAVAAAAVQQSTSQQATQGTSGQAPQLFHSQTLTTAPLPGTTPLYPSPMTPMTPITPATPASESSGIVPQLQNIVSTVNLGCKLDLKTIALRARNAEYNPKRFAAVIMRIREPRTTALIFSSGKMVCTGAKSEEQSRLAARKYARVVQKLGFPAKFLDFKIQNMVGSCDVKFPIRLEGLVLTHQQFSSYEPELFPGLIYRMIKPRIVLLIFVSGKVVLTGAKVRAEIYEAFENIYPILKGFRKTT
inactive: [1] -0.016 | [2] 0.027 | [4] 0.073 | [5] 0.041 | [6] 0.012 | [7] -0.058 | [8] 0.018 | [9] 0.157

SP2 (UniProt Q02086)
inactive: [1] 0 | [4] 0.229 | [7] 0.095

SRXN1 (UniProt Q9BYN0)
inactive: [1] 0.335 | [2] 0.097 | [4] 0.036 | [5] 0.031 | [6] 0.004 | [7] -0.017 | [8] -0.021 | [9] 0.048

SUN1 isoform 9 (UniProt O94901)
inactive: erlotinib 0.055 | [1] 0.037 | [3] 0.032 | [4] 0.066 | [6] -0.052 | [7] 0.066 | [8] 0.057 | [9] 0.094
active: [2] -0.346

SPAG9 isoform 4 (UniProt O60271)
inactive: erlotinib 0.019 | [1] 0.048 | [3] -0.087 | [4] -0.103 | [5] -0.065 | [6] 0.272 | [7] 0.04 | [8] 0.03 | [9] 0.119

SLC46A1 (UniProt Q96NT5)
inactive: erlotinib 0.094 | [1] -0.017 | [3] -0.054 | [4] -0.042 | [7] 0 | [8] -0.193 | [9] 0.091

TAOK2 (UniProt Q9UL54)
Chain of UniProt Q9UL54 (Q9UL54 whole entry, looked up): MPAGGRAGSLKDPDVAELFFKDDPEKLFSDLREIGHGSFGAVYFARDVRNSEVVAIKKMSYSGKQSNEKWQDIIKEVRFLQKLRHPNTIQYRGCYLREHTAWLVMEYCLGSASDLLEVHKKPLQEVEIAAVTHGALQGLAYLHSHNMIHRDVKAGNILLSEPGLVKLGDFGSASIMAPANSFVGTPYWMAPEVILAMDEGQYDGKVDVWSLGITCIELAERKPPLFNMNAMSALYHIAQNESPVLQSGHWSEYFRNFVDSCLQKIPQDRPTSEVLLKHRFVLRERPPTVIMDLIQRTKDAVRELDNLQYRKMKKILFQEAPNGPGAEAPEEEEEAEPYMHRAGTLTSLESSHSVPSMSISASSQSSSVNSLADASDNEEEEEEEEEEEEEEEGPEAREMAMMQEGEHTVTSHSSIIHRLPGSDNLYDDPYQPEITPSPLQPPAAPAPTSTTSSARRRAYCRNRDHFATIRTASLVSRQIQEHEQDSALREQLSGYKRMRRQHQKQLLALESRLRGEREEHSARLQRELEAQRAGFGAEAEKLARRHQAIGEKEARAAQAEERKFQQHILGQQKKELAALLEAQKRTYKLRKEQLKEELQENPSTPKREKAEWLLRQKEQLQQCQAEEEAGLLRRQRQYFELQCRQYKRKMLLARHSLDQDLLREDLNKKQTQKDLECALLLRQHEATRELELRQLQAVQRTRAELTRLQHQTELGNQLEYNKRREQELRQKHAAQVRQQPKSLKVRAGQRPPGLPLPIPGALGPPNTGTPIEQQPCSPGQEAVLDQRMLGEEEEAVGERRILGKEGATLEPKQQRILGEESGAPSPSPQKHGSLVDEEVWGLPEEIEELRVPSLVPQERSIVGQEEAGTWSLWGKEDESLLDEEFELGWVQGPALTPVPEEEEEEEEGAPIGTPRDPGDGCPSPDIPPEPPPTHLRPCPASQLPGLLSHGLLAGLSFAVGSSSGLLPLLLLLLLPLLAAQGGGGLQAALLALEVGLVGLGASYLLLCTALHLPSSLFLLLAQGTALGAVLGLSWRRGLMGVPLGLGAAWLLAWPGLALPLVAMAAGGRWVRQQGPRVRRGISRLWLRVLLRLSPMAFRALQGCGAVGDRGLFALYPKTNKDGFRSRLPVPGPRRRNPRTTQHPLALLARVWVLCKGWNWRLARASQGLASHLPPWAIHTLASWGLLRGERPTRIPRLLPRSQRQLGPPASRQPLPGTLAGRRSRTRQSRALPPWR
inactive: erlotinib -0.043 | [2] -0.019 | [3] 0.156 | [6] 0.029 | [8] -0.014 | [9] 0.029

SRCAP (UniProt Q6ZRS2)
inactive: erlotinib 0.039 | [3] 0.031 | [5] 0.117 | [6] -0.191 | [8] 0.059 | [9] -0.254

TAF6L (UniProt Q9Y6J9)
Chain of UniProt Q9Y6J9 (Q9Y6J9 whole entry, looked up): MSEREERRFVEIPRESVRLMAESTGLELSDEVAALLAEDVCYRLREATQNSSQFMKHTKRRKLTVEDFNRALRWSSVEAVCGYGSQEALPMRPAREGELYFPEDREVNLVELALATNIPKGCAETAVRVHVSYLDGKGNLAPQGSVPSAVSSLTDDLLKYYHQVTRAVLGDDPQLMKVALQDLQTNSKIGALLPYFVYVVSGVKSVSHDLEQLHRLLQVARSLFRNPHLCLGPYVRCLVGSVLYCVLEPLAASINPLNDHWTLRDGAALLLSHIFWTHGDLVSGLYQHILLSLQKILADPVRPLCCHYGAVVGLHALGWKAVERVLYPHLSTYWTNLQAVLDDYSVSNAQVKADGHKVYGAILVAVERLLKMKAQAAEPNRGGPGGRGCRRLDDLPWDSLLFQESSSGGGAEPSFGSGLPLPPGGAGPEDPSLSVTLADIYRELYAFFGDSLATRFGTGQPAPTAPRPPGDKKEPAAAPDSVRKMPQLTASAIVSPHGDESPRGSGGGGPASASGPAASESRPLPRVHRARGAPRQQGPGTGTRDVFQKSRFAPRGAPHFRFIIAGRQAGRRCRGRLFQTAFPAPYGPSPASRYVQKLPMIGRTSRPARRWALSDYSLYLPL
inactive: erlotinib 0.042 | [1] 0.08 | [3] -0.132 | [4] 0.009 | [6] -0.051 | [7] 0.088 | [8] -0.069 | [9] -0.197

TM7SF3 (UniProt Q9NS93)
inactive: erlotinib -0.073 | [1] 0.053 | [3] 0.03 | [4] -0.101 | [5] 0.034 | [6] 0.02 | [7] 0.061 | [8] 0.001 | [9] 0.123

TBC1D2 (UniProt Q9BYX2)
inactive: [1] 0 | [2] -0.042 | [4] 0.063 | [7] -0.006

TENT5C (UniProt Q5VWP2)
inactive: erlotinib -0.117 | [3] 0.087 | [5] 0.023 | [6] -0.104 | [8] -0.025 | [9] -0.017

SMDT1 (UniProt Q9H4I9)
inactive: [1] 0.012 | [2] -0.032 | [4] 0.044 | [5] 0.067 | [7] 0.044 | [8] 0.01 | [9] 0.036

SPIN4 (UniProt Q56A73)
inactive: erlotinib -0.125 | [3] 0.116

SLC9A6 isoform 3 (UniProt Q92581)
inactive: erlotinib 0.006 | [1] 0.013 | [3] -0.103 | [4] -0.022 | [5] 0.18 | [7] -0.068 | [8] 0.021 | [9] 0.006

TCOF1 isoform 6 (UniProt Q13428)
inactive: erlotinib -0.234 | [3] 0.074 | [5] -0.045 | [6] 0.186 | [8] 0.002 | [9] 0.02

TGFBR1 isoform 2 (UniProt P36897)
inactive: erlotinib -0.012 | [1] 0.084 | [3] -0.051 | [4] -0.072 | [5] 0.043 | [6] 0.161 | [7] 0.004 | [8] -0.019 | [9] 0.047

STK11IP (UniProt Q8N1F8)
inactive: erlotinib 0.025 | [1] 0.152 | [2] -0.079 | [3] -0.243 | [4] 0.094 | [5] 0.006 | [7] -0.062 | [8] 0.042 | [9] -0.01

TC2N (UniProt Q8N9U0)
inactive: [1] 0.038 | [4] 0.362 | [6] -0.021 | [7] 0.054 | [8] 0.042 | [9] -0.004

TK1 (UniProt K7ERV3)
inactive: [1] 0.063 | [2] -0.011 | [4] 0.028 | [5] -0.006 | [6] -0.069 | [7] 0.037 | [8] -0.015 | [9] 0.061

SLC35B4 (UniProt Q969S0)
inactive: erlotinib -0.055 | [1] 0.194 | [2] -0.033 | [3] 0.105 | [4] 0.085 | [5] 0.024 | [7] -0.243 | [8] -0.015 | [9] -0.231

TACC2 (UniProt O95359)
inactive: erlotinib -0.219 | [1] 0.008 | [3] 0.06 | [4] 0.005 | [5] 0.075 | [6] -0.128 | [7] 0.014 | [8] 0.014 | [9] -0.026

SLC8B1 (UniProt Q6J4K2)
inactive: erlotinib 0.111 | [1] 0.089 | [3] 0.003 | [4] -0.039 | [5] 0.095 | [6] 0.016 | [7] 0.032

THAP9 (UniProt Q9H5L6)
Chain of UniProt Q9H5L6 (Q9H5L6 whole entry, looked up): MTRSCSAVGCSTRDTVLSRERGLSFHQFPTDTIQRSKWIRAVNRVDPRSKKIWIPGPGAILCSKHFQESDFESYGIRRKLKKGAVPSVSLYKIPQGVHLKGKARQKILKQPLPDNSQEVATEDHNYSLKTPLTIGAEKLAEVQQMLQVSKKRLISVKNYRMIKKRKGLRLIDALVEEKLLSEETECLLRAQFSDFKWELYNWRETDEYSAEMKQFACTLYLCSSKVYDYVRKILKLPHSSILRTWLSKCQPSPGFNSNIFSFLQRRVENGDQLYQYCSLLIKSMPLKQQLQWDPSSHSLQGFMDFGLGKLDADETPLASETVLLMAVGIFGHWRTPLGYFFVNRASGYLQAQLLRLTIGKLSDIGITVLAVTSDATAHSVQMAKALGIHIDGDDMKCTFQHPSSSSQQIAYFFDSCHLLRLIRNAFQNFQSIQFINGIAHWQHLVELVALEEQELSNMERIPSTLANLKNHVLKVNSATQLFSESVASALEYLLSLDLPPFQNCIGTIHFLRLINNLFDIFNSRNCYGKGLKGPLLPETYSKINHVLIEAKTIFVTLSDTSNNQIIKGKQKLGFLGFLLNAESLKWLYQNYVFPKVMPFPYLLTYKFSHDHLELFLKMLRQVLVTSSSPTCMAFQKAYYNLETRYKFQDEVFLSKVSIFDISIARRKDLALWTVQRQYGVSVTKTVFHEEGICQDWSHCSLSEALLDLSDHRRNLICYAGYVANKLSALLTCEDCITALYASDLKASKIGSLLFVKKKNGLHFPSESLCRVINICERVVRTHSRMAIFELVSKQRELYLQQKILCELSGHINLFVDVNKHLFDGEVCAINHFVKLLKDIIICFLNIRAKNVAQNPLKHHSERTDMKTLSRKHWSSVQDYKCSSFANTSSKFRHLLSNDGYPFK
active: [1] -0.733
inactive: [4] 0.163 | [5] -0.211 | [6] 0.123 | [7] -0.057

SNX2 isoform 2 (UniProt O60749)
inactive: [1] -0.244 | [2] 0.091 | [4] 0.402 | [5] -0.186 | [7] -0.033
